# In paper PMC5540273 (PLoS ONE, 2017):
# System: SLK
# Settings: concentration: 1 μM, replicates: in singlicate; n = 1
# 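Also: KINOMEscan kinase panel screen.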
row,SMILES,%Inh
1,O=C(NCCCN1CCCC1=O)c1cnc(NCc2cc(Cl)ccc2Cl)nc1NC1CCNCC1,14%
2,Cn1cc(-c2ccc3c(c2)CCN3C(=O)Cc2cccc(C(F)(F)F)c2)c2c(N)ncnc21 [GSK2606414],14%
3,CN1c2ccc(-c3ccc(C(=O)NCCO)cc3)cc2-c2[nH]ncc2S1(=O)=O,25%
4,CSc1nn2c(=O)cc(N3CCOCC3)nc2n1Cc1cccc(Cl)c1Cl [GSK2347225],18%
5,Cc1cccc(-c2nc(Nc3ccc4[nH]nnc4c3)c3ccccc3n2)n1 [GW867587],0%
6,O=C(CCO)NCCn1ccc2ncnc(Nc3ccc(Oc4cccc(C(F)(F)F)c4)c(Cl)c3)c21,37%
7,Cc1ccc(O)cc1Nc1cc(C(F)(F)F)nc2ccc(-c3ccncc3)cc12 [GW630823],26%
8,CCC(CC)(CC)n1cnc2c(N)ncnc21 [SKF-97620],24%
9,Fc1cccc(COc2ccc(Nc3ncnc4cc[nH]c34)cc2Cl)c1,34%
10,Fc1ccc(-c2ncn(CCCNCc3ccccc3)c2-c2ccncc2)cc1,35%
11,COc1ccc(Nc2nccc(N3CCC(NC(=O)Nc4ccc5c(c4)OCO5)C3)n2)cc1 (stereo not drawn) [GSK1379745],27%
12,CSc1ccc(NC2=C(c3ccccc3Cl)C(=O)NC2=O)cc1 [SB-342411],98.7%
13,FC(F)(F)c1ccc(-c2cc(-c3c[nH]nc3-c3ccccn3)ccn2)cc1 [GW599550],23%
14,O=C(Nc1n[nH]c2nc(-c3ccco3)c(Br)cc12)c1ccc(CN2CCCC2)cc1.O=C(O)[C@H](O)[C@@H](O)C(=O)O [SB-742352],25%
15,Clc1cc(Nc2ncnc3cc[nH]c23)ccc1OCc1ccccn1,21%
16,COc1ccc(NC(=O)Nc2ccc(C)c(-c3ccc(C(=O)Nc4ccncc4)cc3)c2)cc1 [GSK1398475],0%
17,Fc1ccc(Nc2nccc(-c3c(-c4ccc(Cl)cc4)nn4ncccc34)n2)cc1F [GW829058],6%
18,Nc1nc(-c2ccc3c(N)n[nH]c3c2)cc(N2CCC[C@@H](C(=O)Nc3ccccc3)C2)n1.O=C(O)C(F)(F)F.O=C(O)C(F)(F)F [GSK2288359],0%

row,SMILES,%Inh
1,CS(=O)(=O)CCNCc1nc(-c2ccc3ncnc(Nc4ccc(OCc5cccc(F)c5)c(Cl)c4)c3c2)cs1.Cl [GW583340],20%
2,Cl.Cl.c1ccc(-c2cc3ccncc3cc2OC2CCNCC2)cc1 [GSK1122999],40%
3,COC(=O)c1c(-c2ccccc2)c2cc(Cl)ccc2c(=O)n1Cc1ccc(S(C)(=O)=O)cc1,19%
4,OCCOCCn1ccc2ncnc(Nc3ccc(Oc4cccc(Cl)c4)c(Cl)c3)c21,39%
5,CC(C)(C)c1ccc(-n2cnc3c(N)ncnc32)cc1 [SKF-97263],13%
6,CNc1nccc(-c2c(-c3ccc(F)cc3)ncn2CCCN2CCOCC2)n1 [SB-222516],5%
7,CN1CCC(n2cnc(-c3ccc(F)cc3)c2-c2ccnc(NC3CCNCC3)n2)CC1 [SB-229482],0%
8,CC(C)(C)OC(=O)NC1CCCN(c2cc(-c3ccc4c(N)n[nH]c4c3)nc(N)n2)C1 (stereo not drawn) [GSK2286096],0%
9,Cl.Fc1ccccc1COc1ccc(Nc2ncnc3ccc(-c4nnc(C(F)(F)F)o4)cc23)cc1Cl [GW424170],20%
10,Clc1ccc(-c2cc(-c3c[nH]nc3-c3ccccn3)ccn2)cc1 [GW681251],10%
11,CC(C)N1CCC(n2cnc(-c3ccc(F)cc3)c2-c2ccnc(N)n2)CC1 [SB-223132],12%
12,FC(F)(F)c1cc(Nc2nccc(-c3c(-c4ccc(Cl)cc4)nn4ncccc34)n2)ccc1Cl [GW829351],0%
13,COc1cc2ncnc(Nc3ccc(OCc4ccccc4Br)c(Cl)c3)c2cc1OC.Cl [GI261590],86%
14,Clc1cccc(-c2nc(Nc3ccncc3)c3ccccc3n2)c1 [GW873004],43%
15,Cl.Cn1ccc(-c2cccc(Nc3ccnc4cc(-c5nccs5)ccc34)c2)n1 [GW525701],42%
16,COc1cc2c(Nc3cccc(NC(=O)c4ccccc4)c3)ncnc2cc1OCCCN1CCOCC1 [GSK223810],0%
17,N#Cc1ccc(Oc2ccc(Nc3ncnc4cc[nH]c34)cc2Cl)cc1,7%
18,Cn1ccc2ncnc(Oc3ccc(NC(=O)Nc4cccnc4)c(Cl)c3)c21,9%

# System: T1, SNARK
# T1 construct: gene NUAK2
# Settings: concentration: 1 μM, replicates: in singlicate; n = 1
row,SMILES,%Inh
1,O=C(NCCCN1CCCC1=O)c1cnc(NCc2cc(Cl)ccc2Cl)nc1NC1CCNCC1,0%
2,Cn1cc(-c2ccc3c(c2)CCN3C(=O)Cc2cccc(C(F)(F)F)c2)c2c(N)ncnc21 [GSK2606414],14%
3,CN1c2ccc(-c3ccc(C(=O)NCCO)cc3)cc2-c2[nH]ncc2S1(=O)=O,0%
4,CSc1nn2c(=O)cc(N3CCOCC3)nc2n1Cc1cccc(Cl)c1Cl [GSK2347225],8%
5,Cc1cccc(-c2nc(Nc3ccc4[nH]nnc4c3)c3ccccc3n2)n1 [GW867587],0%
6,O=C(CCO)NCCn1ccc2ncnc(Nc3ccc(Oc4cccc(C(F)(F)F)c4)c(Cl)c3)c21,0%
7,Cc1ccc(O)cc1Nc1cc(C(F)(F)F)nc2ccc(-c3ccncc3)cc12 [GW630823],0%
8,CCC(CC)(CC)n1cnc2c(N)ncnc21 [SKF-97620],28%
9,Fc1cccc(COc2ccc(Nc3ncnc4cc[nH]c34)cc2Cl)c1,36%
10,Fc1ccc(-c2ncn(CCCNCc3ccccc3)c2-c2ccncc2)cc1,5%
11,COc1ccc(Nc2nccc(N3CCC(NC(=O)Nc4ccc5c(c4)OCO5)C3)n2)cc1 (stereo not drawn) [GSK1379745],8%
12,CSc1ccc(NC2=C(c3ccccc3Cl)C(=O)NC2=O)cc1 [SB-342411],19%
13,FC(F)(F)c1ccc(-c2cc(-c3c[nH]nc3-c3ccccn3)ccn2)cc1 [GW599550],10%
14,O=C(Nc1n[nH]c2nc(-c3ccco3)c(Br)cc12)c1ccc(CN2CCCC2)cc1.O=C(O)[C@H](O)[C@@H](O)C(=O)O [SB-742352],0%
15,Clc1cc(Nc2ncnc3cc[nH]c23)ccc1OCc1ccccn1,27%
16,COc1ccc(NC(=O)Nc2ccc(C)c(-c3ccc(C(=O)Nc4ccncc4)cc3)c2)cc1 [GSK1398475],0%
17,Fc1ccc(Nc2nccc(-c3c(-c4ccc(Cl)cc4)nn4ncccc34)n2)cc1F [GW829058],0%
18,Nc1nc(-c2ccc3c(N)n[nH]c3c2)cc(N2CCC[C@@H](C(=O)Nc3ccccc3)C2)n1.O=C(O)C(F)(F)F.O=C(O)C(F)(F)F [GSK2288359],21%

row,SMILES,%Inh
1,CS(=O)(=O)CCNCc1nc(-c2ccc3ncnc(Nc4ccc(OCc5cccc(F)c5)c(Cl)c4)c3c2)cs1.Cl [GW583340],0%
2,Cl.Cl.c1ccc(-c2cc3ccncc3cc2OC2CCNCC2)cc1 [GSK1122999],23%
3,COC(=O)c1c(-c2ccccc2)c2cc(Cl)ccc2c(=O)n1Cc1ccc(S(C)(=O)=O)cc1,18%
4,OCCOCCn1ccc2ncnc(Nc3ccc(Oc4cccc(Cl)c4)c(Cl)c3)c21,0%
5,CC(C)(C)c1ccc(-n2cnc3c(N)ncnc32)cc1 [SKF-97263],18%
6,CNc1nccc(-c2c(-c3ccc(F)cc3)ncn2CCCN2CCOCC2)n1 [SB-222516],24%
7,CN1CCC(n2cnc(-c3ccc(F)cc3)c2-c2ccnc(NC3CCNCC3)n2)CC1 [SB-229482],0%
8,CC(C)(C)OC(=O)NC1CCCN(c2cc(-c3ccc4c(N)n[nH]c4c3)nc(N)n2)C1 (stereo not drawn) [GSK2286096],0%
9,Cl.Fc1ccccc1COc1ccc(Nc2ncnc3ccc(-c4nnc(C(F)(F)F)o4)cc23)cc1Cl [GW424170],0%
10,Clc1ccc(-c2cc(-c3c[nH]nc3-c3ccccn3)ccn2)cc1 [GW681251],0%
11,CC(C)N1CCC(n2cnc(-c3ccc(F)cc3)c2-c2ccnc(N)n2)CC1 [SB-223132],0%
12,FC(F)(F)c1cc(Nc2nccc(-c3c(-c4ccc(Cl)cc4)nn4ncccc34)n2)ccc1Cl [GW829351],0%
13,COc1cc2ncnc(Nc3ccc(OCc4ccccc4Br)c(Cl)c3)c2cc1OC.Cl [GI261590],0%
14,Clc1cccc(-c2nc(Nc3ccncc3)c3ccccc3n2)c1 [GW873004],0%
15,Cl.Cn1ccc(-c2cccc(Nc3ccnc4cc(-c5nccs5)ccc34)c2)n1 [GW525701],0%
16,COc1cc2c(Nc3cccc(NC(=O)c4ccccc4)c3)ncnc2cc1OCCCN1CCOCC1 [GSK223810],0%
17,N#Cc1ccc(Oc2ccc(Nc3ncnc4cc[nH]c34)cc2Cl)cc1,24%
18,Cn1ccc2ncnc(Oc3ccc(NC(=O)Nc4cccnc4)c(Cl)c3)c21,0%
